In PubChem BioAssay (NCI):
About 83,000 compounds went through this panel and 20% of them were active in at least one assay; those are over-represented in the sample as a whole.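 Growth was measured after 48 h exposure to one concentration of compound in 96-well plates. Values under 10 count as active.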 The source made the active and inactive calls.

Tests used:
Experiment in all cases: NCI-60 one-dose screen, 48 h (100 = growth as untreated, 0 = no growth, -100 = all killed)
Conditions in all cases: 10 µM unless noted
NCI-H23 lung = tested on: NCI-H23 lung
NCI-H226 lung = tested on: NCI-H226 lung
NCI-H322M lung = tested on: NCI-H322M lung
HOP-62 NSCLC = tested on: HOP-62 NSCLC
NCI-H460 lung = tested on: NCI-H460 lung
NCI-H522 lung = tested on: NCI-H522 lung
A549/ATCC NSCLC = tested on: A549/ATCC NSCLC
786-0 renal = tested on: 786-0 renal
DU-145 prostate = tested on: DU-145 prostate
K-562 leukemia = tested on: K-562 leukemia
MALME-3M melanoma = tested on: MALME-3M melanoma
MDA-MB-231 breast = tested on: MDA-MB-231 breast
RXF 393 renal = tested on: RXF 393 renal
SF-268 CNS = tested on: SF-268 CNS
SF-295 CNS = tested on: SF-295 CNS
SF-539 CNS = tested on: SF-539 CNS
UACC-257 melanoma = tested on: UACC-257 melanoma
M14 melanoma = tested on: M14 melanoma
HCT-15 colon = tested on: HCT-15 colon
COLO 205 colon = tested on: COLO 205 colon

Measured: growth

CC(NC(=O)C(C)Oc1ccc(Cl)cc1Cl)C(=O)O (configuration not stated)
inactive: NCI-H23 lung 91.9% | NCI-H226 lung 92.9% | NCI-H322M lung 122% | HOP-62 NSCLC 94.5% | NCI-H460 lung 101% | NCI-H522 lung 83.6% | A549/ATCC NSCLC 116% | 786-0 renal 97.6% | DU-145 prostate 108% | K-562 leukemia 135% | MALME-3M melanoma 98.6% | MDA-MB-231 breast 96.8% | RXF 393 renal 120% | SF-268 CNS 102% | SF-295 CNS 97.8% | SF-539 CNS 102% | UACC-257 melanoma 94.6% | M14 melanoma 92.2% | HCT-15 colon 98.3%

Cn1[nH]cc(/C=N/C(N)=O)c1=O
inactive: NCI-H23 lung 104% | NCI-H226 lung 111% | NCI-H322M lung 124% | HOP-62 NSCLC 111% | NCI-H460 lung 109% | NCI-H522 lung 121% | A549/ATCC NSCLC 106% | 786-0 renal 99.8% | COLO 205 colon 110% | K-562 leukemia 103% | MALME-3M melanoma 121% | MDA-MB-231 breast 101% | SF-295 CNS 115% | SF-539 CNS 113% | UACC-257 melanoma 119% | HCT-15 colon 105%

Oc1ccccc1/C=N\Nc1ccccc1
active: SF-539 CNS 3.41%
inactive: NCI-H23 lung 87.5% | NCI-H226 lung 39.4% | NCI-H322M lung 59.9% | HOP-62 NSCLC 65.6% | NCI-H460 lung 30.9% | NCI-H522 lung 10.5% | A549/ATCC NSCLC 36.8% | 786-0 renal 43.3% | COLO 205 colon 115% | DU-145 prostate 58.5% | MALME-3M melanoma 95% | MDA-MB-231 breast 26.7% | SF-268 CNS 61.8% | SF-295 CNS 19.9% | UACC-257 melanoma 95.7% | M14 melanoma 39.4% | HCT-15 colon 25.6%

Cn1c(N)c(N=O)c(=O)[nH]c1=O
inactive: NCI-H23 lung 104% | NCI-H226 lung 106% | NCI-H322M lung 112% | HOP-62 NSCLC 103% | NCI-H460 lung 107% | NCI-H522 lung 91.8% | A549/ATCC NSCLC 97.9% | 786-0 renal 101% | DU-145 prostate 112% | K-562 leukemia 93.3% | MALME-3M melanoma 104% | MDA-MB-231 breast 112% | RXF 393 renal 114% | SF-268 CNS 110% | SF-295 CNS 114% | SF-539 CNS 105% | UACC-257 melanoma 107% | M14 melanoma 97.9%

CCOC(=O)C1C(=O)OC2CCCCC21 (configuration not stated)
inactive: NCI-H23 lung 101% | NCI-H226 lung 113% | NCI-H322M lung 113% | HOP-62 NSCLC 127% | NCI-H460 lung 110% | NCI-H522 lung 108% | A549/ATCC NSCLC 102% | 786-0 renal 100% | COLO 205 colon 120% | K-562 leukemia 102% | MALME-3M melanoma 120% | MDA-MB-231 breast 101% | RXF 393 renal 119% | SF-268 CNS 111% | SF-295 CNS 114% | SF-539 CNS 105% | UACC-257 melanoma 102% | M14 melanoma 98.3% | HCT-15 colon 101%

O=C1Nc2ccc(F)cc2/C1=C/c1nc(-c2ccc(F)cc2)n2ccccc12
inactive: NCI-H23 lung 104% | NCI-H226 lung 110% | NCI-H322M lung 124% | HOP-62 NSCLC 96.4% | NCI-H460 lung 99.2% | NCI-H522 lung 108% | A549/ATCC NSCLC 104% | 786-0 renal 114% | DU-145 prostate 74.1% | K-562 leukemia 106% | MALME-3M melanoma 91.3% | MDA-MB-231 breast 80% | RXF 393 renal 108% | SF-268 CNS 81.3% | SF-295 CNS 92.1% | SF-539 CNS 104% | UACC-257 melanoma 104% | M14 melanoma 83.2% | HCT-15 colon 105%

Cc1nn(-c2ccc(Cl)cc2)c2nc3c(nc12)C(=O)c1ccccc1-3
inactive: NCI-H23 lung 61.7% | NCI-H226 lung 32.5% | NCI-H322M lung 63.1% | HOP-62 NSCLC 51.7% | NCI-H460 lung 12.6% | NCI-H522 lung 60.7% | A549/ATCC NSCLC 55.8% | 786-0 renal 56.8% | COLO 205 colon 95.2% | DU-145 prostate 77.8% | MALME-3M melanoma 84.7% | MDA-MB-231 breast 52.7% | RXF 393 renal 45.4% | SF-268 CNS 72.4% | SF-295 CNS 36.4% | UACC-257 melanoma 91.5% | HCT-15 colon 98.5%

O=C(c1ccccc1)c1ccccc1Cl
inactive: NCI-H23 lung 100% | NCI-H226 lung 105% | NCI-H322M lung 108% | HOP-62 NSCLC 105% | NCI-H460 lung 104% | NCI-H522 lung 92.4% | A549/ATCC NSCLC 98.9% | 786-0 renal 98.8% | DU-145 prostate 108% | K-562 leukemia 100% | MALME-3M melanoma 102% | MDA-MB-231 breast 105% | RXF 393 renal 111% | SF-268 CNS 109% | SF-295 CNS 110% | SF-539 CNS 100% | UACC-257 melanoma 97.8% | HCT-15 colon 104%

CCCCn1c(Cc2ccc(Cl)cc2)nc2cc(OC)c(OC)cc2c1=O
inactive: NCI-H23 lung 74.6% | NCI-H226 lung 66.4% | NCI-H322M lung 97.3% | HOP-62 NSCLC 91.2% | NCI-H460 lung 90.6% | NCI-H522 lung 71.6% | A549/ATCC NSCLC 66.3% | 786-0 renal 84.4% | DU-145 prostate 75.5% | K-562 leukemia 40.3% | MALME-3M melanoma 101% | MDA-MB-231 breast 70.2% | RXF 393 renal 90% | SF-268 CNS 80% | SF-295 CNS 71.1% | SF-539 CNS 105% | UACC-257 melanoma 55.5% | M14 melanoma 79.2% | HCT-15 colon 75.4%

NC(=O)SCC(=O)Nc1ccccc1-c1ccccc1
inactive: NCI-H23 lung 97.2% | NCI-H226 lung 117% | NCI-H322M lung 106% | HOP-62 NSCLC 116% | NCI-H460 lung 116% | NCI-H522 lung 50.1% | A549/ATCC NSCLC 91.7% | 786-0 renal 95.5% | COLO 205 colon 95.3% | K-562 leukemia 103% | MALME-3M melanoma 158% | MDA-MB-231 breast 99.7% | RXF 393 renal 138% | SF-295 CNS 109% | SF-539 CNS 89.5% | UACC-257 melanoma 85.7% | M14 melanoma 97.7% | HCT-15 colon 107%

CCOc1ccccc1C(=O)OCC(=O)Nc1cccc(S(=O)(=O)N(C)C)c1
inactive: NCI-H23 lung 101% | NCI-H226 lung 100% | NCI-H322M lung 124% | HOP-62 NSCLC 94.2% | NCI-H460 lung 102% | NCI-H522 lung 95.1% | A549/ATCC NSCLC 87.8% | 786-0 renal 109% | DU-145 prostate 115% | K-562 leukemia 104% | MALME-3M melanoma 81.5% | MDA-MB-231 breast 110% | RXF 393 renal 64.6% | SF-268 CNS 122% | SF-295 CNS 160% | SF-539 CNS 100% | UACC-257 melanoma 93.6% | M14 melanoma 107% | HCT-15 colon 123%

O=C1CN(CO)C(=O)CN1CO
inactive: NCI-H23 lung 103% | NCI-H226 lung 113% | NCI-H322M lung 100% | HOP-62 NSCLC 106% | NCI-H460 lung 104% | NCI-H522 lung 98.9% | A549/ATCC NSCLC 103% | 786-0 renal 105% | COLO 205 colon 116% | DU-145 prostate 114% | MALME-3M melanoma 103% | MDA-MB-231 breast 108% | SF-268 CNS 105% | SF-295 CNS 101% | SF-539 CNS 115% | UACC-257 melanoma 99.8% | M14 melanoma 104% | HCT-15 colon 106%

O=C(Nc1cccc(-n2cc(-c3ccncc3)c(-c3ccc(O)c(Cl)c3)n2)c1)Nc1ccc(Cl)c(C(F)(F)F)c1
inactive: NCI-H226 lung 20.2% | HCT-15 colon 17.3%
active: NCI-H23 lung 1.11% | NCI-H322M lung -17.7% | HOP-62 NSCLC 4.91% | NCI-H460 lung 3.16% | NCI-H522 lung -7.92% | A549/ATCC NSCLC -14.8% | 786-0 renal -6.01% | DU-145 prostate 4.68% | K-562 leukemia 4.8% | MALME-3M melanoma -24% | MDA-MB-231 breast -34.8% | RXF 393 renal -21% | SF-268 CNS 3.1% | SF-295 CNS -25.7% | SF-539 CNS -19.3% | UACC-257 melanoma -19.5% | M14 melanoma -34%

Cc1cc(C)c(OC(=O)CSc2nc3ccccc3c(=O)n2CCc2ccccc2)cc1C
inactive: NCI-H23 lung 101% | NCI-H226 lung 84.8% | NCI-H322M lung 89.3% | HOP-62 NSCLC 104% | NCI-H460 lung 74.1% | NCI-H522 lung 98% | A549/ATCC NSCLC 91.9% | 786-0 renal 105% | COLO 205 colon 96% | DU-145 prostate 110% | MDA-MB-231 breast 80.1% | SF-268 CNS 97.1% | SF-295 CNS 87.3% | SF-539 CNS 97.3% | UACC-257 melanoma 103% | M14 melanoma 102% | HCT-15 colon 52.7%

CCSc1nnc2n(Cc3ccccc3)c(=O)c3c(C)c(C(N)=O)sc3n12
inactive: NCI-H23 lung 110% | NCI-H226 lung 93.8% | NCI-H322M lung 102% | HOP-62 NSCLC 101% | NCI-H460 lung 109% | NCI-H522 lung 96% | A549/ATCC NSCLC 97% | 786-0 renal 105% | COLO 205 colon 121% | MALME-3M melanoma 105% | MDA-MB-231 breast 103% | RXF 393 renal 103% | SF-268 CNS 95.1% | SF-295 CNS 91.4% | UACC-257 melanoma 100% | M14 melanoma 112% | HCT-15 colon 97.9%

COc1cc2c(cc1OC)C1CCN3C(=O)CCC3N1CC2 (configuration not stated)
inactive: NCI-H23 lung 99.3% | NCI-H226 lung 113% | NCI-H322M lung 124% | HOP-62 NSCLC 121% | NCI-H460 lung 107% | NCI-H522 lung 107% | A549/ATCC NSCLC 113% | 786-0 renal 103% | DU-145 prostate 111% | MALME-3M melanoma 117% | MDA-MB-231 breast 116% | RXF 393 renal 106% | SF-268 CNS 103% | SF-295 CNS 113% | SF-539 CNS 118% | UACC-257 melanoma 108% | M14 melanoma 116% | HCT-15 colon 110%

O=C(/C=C/c1cccnc1)NCCCCC1CCCN(C(=O)c2ccccc2)C1 (configuration not stated)
active: NCI-H522 lung 1.41% | SF-295 CNS 4.84%
inactive: NCI-H23 lung 70.1% | NCI-H226 lung 98.5% | NCI-H322M lung 65.3% | HOP-62 NSCLC 85.1% | NCI-H460 lung 29% | A549/ATCC NSCLC 49% | 786-0 renal 71.7% | DU-145 prostate 33.4% | MALME-3M melanoma 83.7% | MDA-MB-231 breast 82.6% | RXF 393 renal 109% | SF-268 CNS 74% | SF-539 CNS 28% | UACC-257 melanoma 109% | M14 melanoma 18.7% | HCT-15 colon 42%
